The list is not random: actives were taken first. Their share in the collection is about 12%.
USP30 block: inhibitors of human USP30 deubiquitinase; Ubiquitin carboxyl-terminal hydrolase 30 (Homo sapiens), Q70CQ3; purified USP30, Ub-rhodamine cleavage fluorescence; inhibition, % at 25 µM; actives 5.3% (n = 47,000); AID 1645860, 2021
USP17 inh: inhibitors of human USP17 deubiquitinase. actives 6.5% (n = 47,000). inhibition, % at 50 µM. purified USP17, Ub-rhodamine cleavage fluorescence, 3 h. AID 1645855, 2021
USP28 inh: inhibitors of human USP28 deubiquitinase; purified USP28, Ub-rhodamine cleavage fluorescence, 30 min; inhibition, % at 25 µM; Ubiquitin carboxyl-terminal hydrolase 28 (Homo sapiens), Q96RU2; actives 3% (n = 47,000)
OTUD3 inh: inhibitors of human OTUD3 deubiquitinase; purified OTUD3, Ub-rhodamine fluorescence, 2 h; inhibition, % at 25 µM; OTU domain-containing protein 3 (Homo sapiens), Q5T2D3; actives 0.7% (n = 47,000)
Target sequence (Q5T2D3 whole entry, looked up, the tested form may be a part): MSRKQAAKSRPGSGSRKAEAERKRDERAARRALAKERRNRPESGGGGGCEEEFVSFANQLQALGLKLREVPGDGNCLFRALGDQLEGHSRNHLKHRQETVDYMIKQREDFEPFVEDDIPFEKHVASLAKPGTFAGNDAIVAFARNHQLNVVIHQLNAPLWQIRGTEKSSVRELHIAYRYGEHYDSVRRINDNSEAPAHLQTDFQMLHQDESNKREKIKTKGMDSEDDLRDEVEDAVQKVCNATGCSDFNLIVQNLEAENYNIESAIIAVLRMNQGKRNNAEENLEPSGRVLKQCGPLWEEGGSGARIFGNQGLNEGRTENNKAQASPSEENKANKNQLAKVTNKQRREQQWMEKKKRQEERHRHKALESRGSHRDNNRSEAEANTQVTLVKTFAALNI
Numbers without * were called inactive; / = no result given. No stated cut-off is given here; in the data, active means inhibition above about 30%; inactive means the rest.

SMILES | USP30 block | USP17 inh | USP28 inh | OTUD3 inh
COc1ccc(N2CC(C(=O)NCc3nc(C)no3)CC2=O)cc1 (stereo unspecified) | 14.9 | 5.2 | 8.7 | 10.1
O=C(CNc1ccc(F)cc1F)Nc1ccc2c(c1)OC(F)(F)O2 | -6.5 | -0.3 | 49.1* | -2.6
CN(C)C1CCN(C(=O)c2c3c(NCC4CC4)ncnc3n3ccccc23)CC1 | -57.3 | -9.2 | -7.0 | -11.8
CCc1ccccc1NC(=O)C(C)c1c(C)n[nH]c1C (stereo unspecified) | 6.2 | 15.3 | 8.3 | 0.4
COCCN1Cc2cccc(C(=O)NCc3ccccc3OC)c2C1=O | 6.5 | -10.1 | 11.1 | -0.5
O=C(OCCOc1ccccc1)c1ccc(-c2ccccc2)cc1 | 20.8 | 10.7 | 4.6 | 16.8
Cc1ccc(CS(=O)(=O)c2cn(CC(=O)NCc3ccco3)c3ccccc23)cc1 | 12.2 | 37.0* | 23.6 | 15.5
Cc1ccc2[nH]c(=O)c(CN(CC3CCCO3)S(=O)(=O)c3ccccc3)cc2c1 (stereo unspecified) | 36.5* | 52.9* | 14.9 | 20.6
Cc1ccc2c(c1)n(S(=O)(=O)c1ccc(F)cc1)c(=O)n2S(=O)(=O)c1ccc(F)cc1 | 34.8* | 33.0* | 18.9 | 15.3
c1cc(N2CCOCC2)ccc1-c1csc(-c2ccc3c(c2)OCCO3)n1 | -34.9 | 39.8* | 12.2 | 12.4
CC(C)Cc1csc2c1c(=O)n(C)c(=O)n2CC(=O)NCc1ccccc1 | -29.0 | 1.1 | -6.5 | -3.8
COc1ccc2nc(N3C(=O)c4oc5ccccc5c(=O)c4C3c3ccc([N+](=O)[O-])cc3)sc2c1 (stereo unspecified) | -89.4 | 2.6 | -29.6 | -24.7
COc1ccc(-c2cc(C(=O)N3CCc4ccccc4C3)[nH]n2)cc1 | 18.5 | 9.2 | 11.0 | 1.2
O=C(COc1cccc2c1CCN(Cc1cccnc1)C2=O)Nc1ccc2c(c1)OCCO2 | 5.5 | 58.7* | 89.8* | -5.4
Cn1c(NC(=O)c2ccc(Cl)cc2)c(-c2ccccc2)c(=O)c2ccccc21 | 0.1 | 4.0 | -10.2 | -2.4
O=c1c(-c2nc(C3CC3)no2)cccn1Cc1noc(-c2ccccc2F)n1 | -127.3 | -24.9 | -9.9 | -7.0
COc1ccc(C(=O)Oc2cc(N)n(S(=O)(=O)c3ccc(F)cc3)n2)cc1 | / | 12.0 | / | 2.7
Cc1ccc(C)c(NC(=O)CSc2nnc(Cc3cccc4ccccc34)n2C)c1 | -0.1 | -13.5 | 44.9* | 1.8
COc1ccc(CCNc2nc(-c3ccccc3)cc(-c3ccccc3)c2C#N)cc1OC | 25.9 | 36.7* | -1.6 | 10.3
OCCCNc1ncnc2c1c(-c1ccccc1)c(-c1ccccc1)n2Cc1ccco1 | -0.2 | 0.4 | -11.6 | -20.2
Cc1cccc(O)c1-c1nc2c(-c3nc4c(C(=O)O)cccc4o3)cccc2o1 | -7.8 | 46.7* | 17.1 | 33.3*
CCOc1ccc(Nc2cc(C(=O)NCCC3=CCCCC3)c3ccccc3n2)cc1 | 31.8* | 44.4* | 15.4 | 15.9
O=C(Nc1nc2c(ccc3ccccc32)s1)C1CCCC1 | 34.3* | 14.2 | 29.0 | 9.7
O=C(c1cncc(NS(=O)(=O)c2ccccc2)c1)N1CCN(Cc2ccc3c(c2)OCO3)CC1 | -0.6 | / | -4.3 | -3.5
COc1ccc(NC(=O)Cn2c(=O)n(C3CCCC3)c(=O)c3cc(OC)c(OC)cc32)cc1OC | 17.0 | 39.5* | 14.1 | 24.0
SMILES | USP30 block | USP17 inh | USP28 inh | OTUD3 inh
O=C1c2ccccc2S(=O)(=O)N1Cc1ccc2nonc2c1 | 15.4 | 9.3 | 37.4* | 15.6
O=C1COc2ccc(C(=O)CSc3nnc(-c4cccc(S(=O)(=O)N5CCOCC5)c4)n3C3CCCC3)cc2N1 | 0.2 | 12.8 | -4.0 | -14.9
O=C(Nc1cccnc1)NC1CCCCC1 | -16.5 | -12.6 | -0.4 | -1.3
COc1ccc(Nc2cc(-c3cccc(C(F)(F)F)c3)nc(-c3ccncc3)n2)cc1 | -29.6 | / | -10.5 | -2.8
COCCCNC(=O)Cn1c(=O)n(Cc2ccc(C(=O)NCc3ccccc3OC)cc2)c(=O)c2ccccc21 | 52.9* | 12.6 | 27.0 | 24.2
COc1ccc(NC(=O)C2CCC(=O)N2Cc2cccs2)cc1 (stereo unspecified) | 3.0 | -0.7 | 9.1 | 16.6
Cn1cc(S(=O)(=O)Nc2cnn(Cc3cccc(Cl)c3)c2)cn1 | 8.5 | 31.2* | 7.7 | 11.5
CCC1CCCCN1C(=O)c1cc2c(=O)n3ccccc3nc2n1Cc1ccccc1 (stereo unspecified) | 30.5* | 9.3 | 15.2 | 10.5
CCOC(=O)c1sc2c(c1C)c(=O)n(Cc1ccccc1)c(=O)n2CC(N)=O | 55.2* | 21.5 | 0.1 | 18.4
Cc1cnc(CN2CCCC(c3ccc4cn[nH]c4n3)C2)cn1 (stereo unspecified) | -2.1 | -12.1 | 0.1 | 46.7*
O=C(NCCSc1ccc(Cl)cc1)c1cccc(F)c1 | 18.0 | 21.8 | 28.0 | 13.8
COc1cccc(C2c3[nH]c4ccccc4c3C[C@@H]3C(=O)N(C4CCCCC4)CC(=O)N23)c1OC (stereo partly specified) | -26.8 | -5.9 | -8.8 | -6.4
CCn1c(CCc2ccc(NC(=O)c3ccccn3)cc2)nc2ccccc21 | / | -0.8 | / | 2.9
CSc1ccc(CNC(=O)c2noc(C)c2CN2CCOCC2)cc1 | 0.2 | 0.0 | -3.3 | -3.1
O=C(CCN1C(=O)c2ccccc2S1(=O)=O)Nc1ccccc1C(=O)O | -2.8 | -17.8 | -5.8 | -1.3
COc1ccc2c(c1)C=C(C(=O)Nc1ccc(-n3cnnn3)cc1)C=CO2 | 32.8* | 39.2* | 24.3 | 17.3
Cc1ccccc1NC(=O)c1cc(S(=O)(=O)N2CCCCCC2)ccc1Cl | 63.0* | / | 23.8 | 27.0
O=C(CSc1nnc(C2CC2)n1Cc1ccccc1)Nc1ccc(N2CCCC2=O)cc1 | 28.6 | 44.0* | 16.4 | 6.8
COc1cccc(Cn2nc3n(C(C)C)c(=O)c4ccc(C(=O)NC(C)C)cc4n3c2=O)c1 | 14.5 | 13.8 | 10.5 | 12.0
COc1ccc(C(=O)Nc2cc(F)c3[nH]c(=O)ccc3c2)cc1 | 35.0* | 38.8* | 28.9 | 16.7
O=C(NCCc1cccnc1)c1nc(-c2cn(-c3nccs3)cn2)n2ccccc12 | -108.2 | 45.0* | -4.9 | -11.0
NC(=O)C1CCN(c2c(S(=O)(=O)c3ccc(Cl)cc3)cnc3ccc(F)cc23)CC1 | 21.5 | 0.1 | -33.8 | 16.9
O=[N+]([O-])c1cccc(-c2noc(CSc3ccccc3)n2)c1 | 23.6 | 6.0 | 66.9* | 15.6
CC1CCN(C(=O)c2cn(-c3cc(N4CCC(C)CC4)ncn3)cn2)CC1 | 28.1 | 3.3 | 70.8* | 14.1
CCc1ccc(NC(=O)COc2cccc(-n3cnnn3)c2)cc1 | 63.5* | 24.8 | 0.3 | -0.1
N#Cc1ccc(-c2ccc(OCC(=O)Nc3ccc4c(c3)CCC4)cc2)cc1 | 43.9* | 23.5 | 40.7* | 42.3*

Bioassay records from PubChem BioAssay.
